Screening results: PubChem BioAssay, National Center for Advancing Translational Sciences (NCATS)
HCMV antiviral – inhibitors of human cytomegalovirus | HFF cells, HCMV-luciferase reporter, 72 h; stronger effect = lower value | activity change, negative = inhibition, % at 57.5 µM | hit rate 4.5% among 410,000 | AID 1259415; in the data active means activity change below about -60%; inconclusive means no clear call, values can overlap the other calls; inactive means above about -39%
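Luciferase read-out from HCMV-luciferase-infected HFFs (MOI 1 PFU/cell) 72 h post infection at 37C; compounds added after 16 h cell attachment; activity normalized between buffer-only basal and Salinomycin (10uM) inhibitor controls.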
HCV inh – blocks hepatitis C virus; Potency, µM (titrated, usually from 41.8 µM), hits mostly inhibitors; hit rate 3.4% among 340,000; AID 651820; Huh7.5.1 HCVcc-Cre infection, luciferase reporter, 44 h
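Luciferase read-out (15 sec integration) after a 15 min room-temperature substrate step quantifies HCVcc-Cre infection. Cells, 1,000 per well, had compound added 4 h post-plating, then virus at ~0.5 moi, and were cultured 44 h.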
Lassa entry inh – inhibitors of Lassa virus binding or cell entry | Potency, µM (doses to about 37.9 µM), actives largely listed as inhibitors | hit rate 1.2% among 300,000 | AID 540256 | Lassa virus pseudotype entry inhibition, cell reporter; calls by dose curve; tested in HEK293 cells; further: nearly all actives have a fitted effect of over 50% in size
Marburg entry inh – blocks Marburg virus binding to or entry into cells. Marburg virus pseudotyped entry inhibition, cell reporter. Potency, µM (series often up to 37.8 µM), most hits filed as inhibitors. hit rate 1.8% among 300,000; calls by dose curve; tested in HEK293 cells
Pf growth 48h – P. falciparum growth inhibition at 48 hours (one generation). hit rate 5.9% among 310,000. Potency, µM (series often up to 28.7 µM), most hits filed as inhibitors. P. falciparum luciferase growth in erythrocytes, 48 h. AID 504832
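Compounds are pin-transferred into medium, infected erythrocytes (2% hematocrit, 0.1% parasitemia final) are added, and plates sit one parasite generation at 37 C in 5% CO2. Detection reagent is then added and luminescence measured.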
Pf growth 96h – P. falciparum growth inhibition at 96 hour, primary screen for plastid delayed-death inhibitors | P. falciparum luciferase reporter growth, 96 h | Potency, µM (titrated, usually from 28.7 µM), most hits filed as inhibitors | hit rate 6.9% among 320,000 | AID 504834
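Parasite growth measured via integrated firefly luciferase reporter in P. falciparum. Infected erythrocytes at 2% hematocrit, 0.05% parasitemia final were treated 96 hours at 37 C under 5% CO2, and luminescence was read.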
Numbers stand for hits; i = inactive; ? = inconclusive; nt = no result shown; [ ] = dose if it differs, or a comment. Shown are actives, neighbours in structure and some others; about 14% of the full set was active somewhere. Unless noted, the call rests on the fitted dose curve; in most records, active means well fitted inhibition curve with a large enough effect; inconclusive means small, poorly fitted or top-dose-only effect, or another doubt; inactive means no such curve, though single readings can be large or run the other way.

SMILES	HCMV antiviral	HCV inh	Lassa entry inh	Marburg entry inh	Pf growth 48h	Pf growth 96h
COc1ccccc1NC(=O)CSc1nc2ccccc2c(=O)n1C	?	i	nt	nt	i	i
COc1ccc(-c2cc(=O)n(CCC#N)[nH]2)cc1	?	i	i	i	i	7.38µM
CC(=O)Oc1cccc(C(=O)Nc2ccccc2C(=O)N2CCCC2)c1	i	nt	i	i	i	i
Cc1noc2ncnc(N3CCN(c4ccc(F)cc4)CC3)c12	-68	i	i	i	i	i
Nn1cnc2c(c1=O)C1(CCCCC1)Cc1ccccc1-2	i	?	i	?	i	?
COc1ccc(N2CCN(c3ncnc4onc(C)c34)CC2)cc1	-69	nt	i	nt	nt	nt
CC(C)c1ccc(NC(=O)C2CCN(S(=O)(=O)c3ccc4c(c3)NC(=O)CO4)CC2)cc1	-68	?	nt	nt	?	i
O=C(N/N=C/c1cccc2ccccc12)c1n[nH]c2c1CCCC2	i	i	i	?	i	i
Clc1ccccc1CN(Cc1ccccc1)c1ncnc2nc[nH]c12	i	i	?	?	i	nt
COc1cc(CNc2cccc3[nH]c(C(F)(F)F)nc23)cc(OC)c1	?	11µM	nt	nt	2.1µM	i
CCOc1ccc(Cc2onc3c2C(=O)CCC3)cc1OCC	-89	?	i	i	i	i
Cc1ccc2c(=O)c(C(=O)c3ccc(F)cc3)cn(CC(=O)NCc3ccccc3)c2n1	i	nt	i	nt	nt	nt
CCOC(=O)[C@]12CCC=C1N(Cc1ccccc1)C(=O)[C@H](CC(=O)NCc1ccccc1)C2	i	nt	nt	nt	nt	nt
Cc1nnc2n1N=CC=C(C(C)(C)C)S2	i	i	i	i	i	nt
CC(C)OC(=O)CSc1nnc(-c2cnccn2)n1Cc1ccco1	i	i	i	i	i	nt
CCN(CC)CCCNc1nc2cc(OC)c(OC)cc2c2nc(-c3cccnc3)nn12	i	?	?	?	4.1µM	nt
COc1ccc2c(C)cc(SCC(=O)Nc3cc(C(N)=O)cc(C(N)=O)c3)nc2c1	i	4µM	i	?	i	?
COc1cccc([C@H]2Oc3ccc(OC)cc3C(=NO[C@@H](C)c3cn([C@H](CO)Cc4ccccc4)nn3)[C@H]2O)c1	nt	nt	nt	i	nt	nt
CCc1ccc(NC(=O)C(=O)NCCN2CCN(Cc3ccc([N+](=O)[O-])cc3)CC2)cc1	i	i	i	?	i	i
Cc1nn2c(N3CCN(CCO)CC3)c3c(nc2c1-c1ccccc1)CCCC3	i	i	i	?	8.28µM	?
Cc1cccc(CS(=O)(=O)c2ncc(Cl)c(C(=O)Nc3nnc(C(C)C)s3)n2)c1	-100	11µM	?	?	?	?
COc1ccc(C2C(C(=O)Nc3ccc4c(c3)OCCO4)c3ccccc3C(=O)N2C)cc1 (configuration not stated)	?	i	i	i	5.2µM	?
COc1ccccc1CC1CC(=O)N(c2ccccc2)C1=O (configuration not stated)	i	i	nt	nt	i	9.3µM
O=C(CC1C(=O)NCCN1Cc1cccc(C(F)(F)F)c1)NCCc1cnccn1 (configuration not stated)	i	i	i	i	i	2.1µM
CC[n+]1c(/C=C/c2cc([N+](=O)[O-])ccc2O)ccc2ccccc21	?	?	?	i	?	i
SMILES	HCMV antiviral	HCV inh	Lassa entry inh	Marburg entry inh	Pf growth 48h	Pf growth 96h
CC(C)C(OC(=O)c1nsc(Cl)c1Cl)C(=O)NC1CCCCC1 (configuration not stated)	i	i	i	i	i	i
COc1c2ccoc2cc2oc(=O)ccc12	i	i	nt	nt	nt	nt
O=C(NC1CCCCC1)c1ccc(Cn2c(SCc3cccc(F)c3)nc3cccnc32)cc1	?	nt	i	nt	nt	nt
O=C(NCCCN1CCOCC1)c1cc(S(=O)(=O)N2CCCCC2)ccc1Cl	i	nt	nt	nt	nt	nt
Cc1ccccc1-n1cc(CNCc2c(C(=O)N(C)C)nc3ccc(Cl)cn23)cn1	i	i	nt	nt	i	i
CC(C)NC(=O)CCS(=O)(=O)c1ccc(Br)s1	i	i	i	?	i	0.465µM
